PubChem BioAssay (NCATS)
Inconclusive results are not listed. Activity calls are given as the source filed them. Unless noted, the call rests on the fitted dose curve; in most records, active means well fitted cell-killing curve with a large enough effect; inconclusive means small, poorly fitted or top-dose-only effect; inactive means flat fitted curve, though single readings scatter.

Assays:
[1] = Cell Viability - LYMP2-025 (AID 976); settings: LYMP2-025 lymphoblastoid cell viability; series mostly up to 92.2 µM;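 further: plate controls were DMSO only for no effect and tetraoctylammonium bromide control for full effect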
Outline: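 Luminescent ATP readout after 24 hr treatment of a human lymphoblastoid line (LYMP2-025, 2500 cells/well, 37 C). Reagent developed 30 min at room temperature; AC50 fitted with the Hill equation.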

[2] = Cell Viability - LYMP2-002 (AID 977); settings: LYMP2-002 lymphoblastoid cell viability, qHTS; series mostly up to 92.2 µM;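 further: compound exposure lasted 24 h at 37 °C; plate controls were DMSO only for no effect and 92 µM tetraoctylammonium bromide for full effect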
Outline: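 Human lymphoblastoid cells (2500/well) in complete medium were preincubated 5 hr at 37 C, then exposed to compounds for 24 hr at 37 C. Intracellular ATP was read by CellTiter-Glo luminescence; AC50 came from Hill-equation concentration-response fits.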

[3] = Cell Viability - LYMP2-006 (AID 978); settings: LYMP2-006 lymphoblastoid cell viability, qHTS; series mostly up to 92.2 µM; further: nearly all actives have a fitted effect of over 60% in size; further: potency means the concentration at half of the fitted maximal effect
Outline: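 Human lymphoblastoid cells (LYMP2-006), 2500/well in complete medium, were treated with compound for 24 hr at 37 C. Cellular ATP was read by CellTiter-Glo luminescence after 30 min, and AC50 values came from Hill-equation fits of concentration-response data.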

[4] = Cell Viability - LYMP2-007 (AID 979); settings: LYMP2-007 lymphoblastoid cell viability; series mostly up to 92.2 µM;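 further: cells exposed to compound for 24 h before reading; nearly all actives have a fitted effect of over 60% in size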; further: potency means the concentration at half of the fitted maximal effect
Outline: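 Measured via luciferase-based ATP quantitation: lymphoblastoid cells, 24 hr compound exposure at 37 C, AC50 from Hill fits.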

[5] = Cell Viability - LYMP2-008 (AID 980); settings: LYMP2-008 lymphoblastoid cell viability, qHTS; series mostly up to 92.2 µM; further: nearly all actives have a fitted effect of over 60% in size; further: potency means the concentration at half of the fitted maximal effect
Outline: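 Measured: ATP-dependent luminescence, proportional to viable cell number, in human lymphoblastoid cells treated 24 hr with compound in complete culture medium. Values are AC50s from Hill-equation modelling of qHTS titrations.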

[6] = Cell Viability - LYMP2-010 (AID 981); settings: LYMP2-010 lymphoblastoid cell viability, qHTS; series mostly up to 92.2 µM; further: nearly all actives have a fitted effect of over 55% in size; further: potency means the concentration at half of the fitted maximal effect
Outline: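 This 24 hr viability screen uses LYMP2-010 lymphoblastoid cells, quantifies ATP via luciferase luminescence, and derives AC50 from Hill fits of qHTS concentration-response data.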

[7] = Cell Viability - LYMP2-012 (AID 982); settings: LYMP2-012 lymphoblastoid cell viability qHTS; series mostly up to 92.2 µM;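 further: cellular ATP by luciferase luminescence where a drop means cytotoxicity; cells exposed to compound for one day before reading; nearly all actives have a fitted effect of over 55% in size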; further: potency means the concentration at half of the fitted maximal effect
[8] = Cell Viability - LYMP2-014 (AID 983); settings: LYMP2-014 lymphoblastoid cells, viability qHTS; series mostly up to 92.2 µM; further: nearly all actives have a fitted effect of over 50% in size; further: potency means the concentration at half of the fitted maximal effect
Outline: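 Quantitative HTS in lymphoblastoid cells: 24 hr compound exposure, then CellTiter-Glo ATP luminescence. Positive control was tetraoctylammonium bromide, 6.4pM to 92 uM.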

[9] = Cell Viability - LYMP2-018 (AID 985); settings: LYMP2-018 lymphoblastoid cells, viability (qHTS); series mostly up to 92.2 µM; further: nearly all actives have a fitted effect of over 50% in size; further: potency means the concentration at half of the fitted maximal effect
Outline: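 In this qHTS viability assay, cells are treated for 24 hr and cellular ATP is quantified by luciferase-based luminescence, with tetraoctylammonium bromide as positive control.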

[10] = Cell Viability - LYMP2-020 (AID 986); settings: series mostly up to 92.2 µM; further: nearly all actives have a fitted effect of over 55% in size; further: potency means the concentration at half of the fitted maximal effect
Outline: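 Cells at 2500 per well receive a 24 hr compound exposure at 37 C. Viability is measured as ATP-dependent luciferase luminescence, with AC50 modeled from qHTS concentration-response curves.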

[11] = Cell Viability - LYMP2-022 (AID 987); settings: LYMP2-022 lymphoblastoid cell viability; series mostly up to 92.2 µM; further: nearly all actives have a fitted effect of over 55% in size; further: potency means the concentration at half of the fitted maximal effect
Outline: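 In this qHTS cytotoxicity screen, compound titrations were incubated 24 hr at 37 C with human lymphoblastoid cells in complete medium. Luciferase-based ATP luminescence provided the viability signal.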

[12] = Cell Viability - LYMP2-024 (AID 988); settings: LYMP2-024 lymphoblastoid cell viability; series mostly up to 92.2 µM; further: nearly all actives have a fitted effect of over 60% in size; further: potency means the concentration at half of the fitted maximal effect
Outline: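 Cells at 2500 per well received compound for 24 hr after a 5 hr settling period. Viability was scored by CellTiter-Glo luminescence, with AC50 from Hill fits.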

[13] = Cell Viability - LYMP2-026 (AID 989); settings: LYMP2-026 lymphoblastoid cell viability, qHTS; series mostly up to 92.2 µM; further: on the % scale 0 is the no-effect control and ±100 the full control effect; nearly all actives have a fitted effect of over 50% in size
Outline: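 Acute toxicity screen in complete culture medium, with 24 hr compound exposure at 37 C. Viability read as cellular ATP via luciferase reaction, with tetraoctylammonium bromide (6.4pM to 92 uM) as positive control.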

[14] = Cell Viability - LYMP1-002 - Assay at 24 hr (AID 993); settings: LYMP1-002 lymphoblastoid cells viability; series mostly up to 92.2 µM; further: potency means the concentration at half of the fitted maximal effect
Outline: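 Viability was judged from intracellular ATP using a luciferase read-out, following a 24-hour compound incubation at 37 C of lymphoblastoid cells seeded at 2500 per well. Concentration-response data were fitted to the Hill equation for AC50.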

[15] = Cell Viability - LYMP1-002 - Assay at 40 hr (AID 994); settings: LYMP1-002 lymphoblastoid cell viability; series mostly up to 92.2 µM; further: nearly all actives have a fitted effect of over 60% in size; further: potency means the concentration at half of the fitted maximal effect
Outline: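 Concentration-dependent ATP loss after 40 hr treatment at 37 C defined toxicity; AC50 values were obtained by fitting the standard Hill equation.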

[16] = qHTS Assay for Lipid Storage Modulators (AID 1519; calls by dose curve; on activity change, negative = inhibition: on the % scale 0 is the no-effect control and ±100 the full control effect); settings: Drosophila S3 cells, BODIPY lipid droplet/cell ratio, laser cytometry, cells loaded with oleic acid; for activity change, negative = inhibition: at 57.5 µM (top of the series)
Outline: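 Cells seeded at 5,000 per well were treated with compounds over a concentration series and loaded with oleic acid (400 uM, as added). Lipid droplet fluorescence (488 nm excitation, 500-530 nm channel) was read by laser-scanning cytometry and normalized to 20 uM Triacsin C.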

[17] = measured here: cell count channel max response
[18] = measured here: lipid channel max response

C/C=C/C=C/C(=O)O
inactive: outcome [1] | outcome [2] | Potency [3] | Potency [4] | Potency [5] | Potency [6] | Potency [7] | Potency [8] | Potency [9] | Potency [10] | Potency [11] | Potency [12] | outcome [13] | Potency [14] | Potency [15]

C=C1C(CCl)(CCl)C2(Cl)C(Cl)C(Cl)C1(Cl)C2(Cl)Cl (stereo not drawn)
active: Potency [3] 50.1 µM | Potency [4] 39.8 µM | Potency [5] 31.6 µM | Potency [6] 39.8 µM | Potency [7] 39.8 µM | Potency [8] 50.1 µM | Potency [9] 50.1 µM | Potency [10] 50.1 µM | Potency [11] 39.8 µM | Potency [12] 39.8 µM | Potency [14] 50.1 µM

Nc1nccs1
14.6%: max response [16, 18]
inactive: outcome [1] | outcome [2] | Potency [3] | Potency [4] | Potency [5] | Potency [6] | Potency [7] | Potency [8] | Potency [9] | Potency [10] | Potency [11] | Potency [12] | outcome [13] | Potency [14] | Potency [15] | activity change, negative = inhibition [16] 6.96%
-1.03%: max response [16, 17]

NC(N)=O
16.8%: max response [16, 17]
inactive: outcome [1] | outcome [2] | Potency [3] | Potency [4] | Potency [5] | Potency [6] | Potency [7] | Potency [8] | Potency [9] | Potency [10] | Potency [11] | Potency [12] | outcome [13] | Potency [14] | Potency [15] | activity change, negative = inhibition [16] 6.91%
28%: max response [16, 18]

O=P(O)(O)O
inactive: outcome [1] | outcome [2] | Potency [3] | Potency [4] | Potency [5] | Potency [6] | Potency [7] | Potency [8] | Potency [9] | Potency [10] | Potency [11] | Potency [12] | outcome [13] | Potency [14] | Potency [15]

CCOC(C)OCC
inactive: outcome [1] | outcome [2] | Potency [3] | Potency [4] | Potency [5] | Potency [6] | Potency [7] | Potency [8] | Potency [9] | Potency [10] | Potency [11] | Potency [12] | outcome [13] | Potency [14] | Potency [15]

C[C@H](CCC(=O)O)[C@H]1CC[C@H]2[C@@H]3CC[C@@H]4C[C@H](O)CC[C@]4(C)[C@H]3C[C@H](O)[C@]12C
inactive: outcome [1] | outcome [2] | Potency [3] | Potency [4] | Potency [5] | Potency [6] | Potency [9] | Potency [10] | Potency [11] | Potency [12] | outcome [13] | Potency [14] | Potency [15]

Oc1cccc(O)c1O
inactive: outcome [1] | outcome [2] | Potency [3] | Potency [5] | Potency [7] | Potency [8] | Potency [9] | Potency [10] | outcome [13] | Potency [14] | Potency [15]

NCCN
inactive: outcome [1] | outcome [2] | Potency [3] | Potency [4] | Potency [5] | Potency [6] | Potency [7] | Potency [8] | Potency [9] | Potency [10] | Potency [11] | Potency [12] | outcome [13] | Potency [14] | Potency [15]

Cc1ncc[nH]1
inactive: outcome [1] | outcome [2] | Potency [3] | Potency [4] | Potency [5] | Potency [6] | Potency [7] | Potency [8] | Potency [9] | Potency [10] | Potency [11] | Potency [12] | outcome [13] | Potency [14] | Potency [15]

CCCCO
inactive: outcome [1] | outcome [2] | Potency [3] | Potency [4] | Potency [5] | Potency [6] | Potency [7] | Potency [8] | Potency [9] | Potency [10] | Potency [11] | Potency [12] | outcome [13] | Potency [14] | Potency [15]

CCCCC
inactive: outcome [1] | outcome [2] | Potency [3] | Potency [4] | Potency [5] | Potency [6] | Potency [7] | Potency [8] | Potency [9] | Potency [10] | Potency [11] | Potency [12] | outcome [13] | Potency [14] | Potency [15]

OCC(O)CO
inactive: outcome [1] | outcome [2] | Potency [3] | Potency [4] | Potency [5] | Potency [6] | Potency [7] | Potency [8] | Potency [9] | Potency [10] | Potency [11] | Potency [12] | outcome [13] | Potency [14] | Potency [15]

OCc1ccccc1
inactive: outcome [1] | outcome [2] | Potency [3] | Potency [4] | Potency [5] | Potency [6] | Potency [7] | Potency [8] | Potency [9] | Potency [10] | Potency [11] | Potency [12] | outcome [13] | Potency [14] | Potency [15]

CC/C=C\C/C=C\C/C=C\CCCCCCCC(=O)O
active: Potency [4] 39.8 µM | Potency [6] 39.8 µM | Potency [11] 50.1 µM | Potency [12] 39.8 µM
inactive: outcome [2] | Potency [14] | Potency [15]

CC1=CCC2CC1C2(C)C (stereo not drawn)
inactive: outcome [1] | outcome [2] | Potency [3] | Potency [4] | Potency [5] | Potency [6] | Potency [7] | Potency [8] | Potency [9] | Potency [10] | Potency [11] | Potency [12] | outcome [13] | Potency [14] | Potency [15]

CO/N=C(/C(=O)N[C@@H]1C(=O)N2C(C(=O)O)=C(COC(N)=O)CS[C@H]12)c1ccco1
inactive: outcome [1] | outcome [2] | Potency [3] | Potency [4] | Potency [5] | Potency [6] | Potency [7] | Potency [8] | Potency [9] | Potency [10] | Potency [11] | Potency [12] | outcome [13] | Potency [14] | Potency [15]

CC1=CC(=O)NS(=O)(=O)O1
inactive: outcome [1] | outcome [2] | Potency [3] | Potency [4] | Potency [5] | Potency [6] | Potency [7] | Potency [8] | Potency [9] | Potency [10] | Potency [11] | Potency [12] | outcome [13] | Potency [14] | Potency [15]

O=c1n(CC2CO2)c(=O)n(CC2CO2)c(=O)n1CC1CO1 (stereo not drawn)
active: Potency [3] 39.8 µM | Potency [4] 39.8 µM | Potency [6] 25.1 µM | Potency [7] 25.1 µM | Potency [9] 15.8 µM | Potency [10] 25.1 µM | Potency [11] 31.6 µM | Potency [12] 39.8 µM | Potency [14] 39.8 µM | Potency [15] 7.94 µM

OC[C@H]1O[C@@H]2O[C@H]3[C@H](O)[C@@H](O)[C@@H](O[C@H]4[C@H](O)[C@@H](O)[C@@H](O[C@H]5[C@H](O)[C@@H](O)[C@@H](O[C@H]6[C@H](O)[C@@H](O)[C@@H](O[C@H]7[C@H](O)[C@@H](O)[C@@H](O[C@H]1[C@H](O)[C@H]2O)O[C@@H]7CO)O[C@@H]6CO)O[C@@H]5CO)O[C@@H]4CO)O[C@@H]3CO
inactive: outcome [1] | outcome [2] | Potency [3] | Potency [4] | Potency [5] | Potency [6] | Potency [7] | Potency [8] | Potency [9] | Potency [10] | Potency [11] | Potency [12] | outcome [13] | Potency [14] | Potency [15]

[O-][N+](=Nc1ccccc1)c1ccccc1
inactive: outcome [1] | outcome [2] | Potency [3] | Potency [4] | Potency [5] | Potency [6] | Potency [7] | Potency [8] | Potency [9] | Potency [10] | Potency [11] | Potency [12] | outcome [13] | Potency [14] | Potency [15]

c1ccc2ccccc2c1
inactive: outcome [1] | outcome [2] | Potency [3] | Potency [4] | Potency [5] | Potency [6] | Potency [7] | Potency [8] | Potency [9] | Potency [10] | Potency [11] | Potency [12] | outcome [13] | Potency [14] | Potency [15]
